The record followed here is PubChem BioAssay.

The nature of assay [1]: Wnt pathway potentiators raising nuclear beta-catenin – imaging, WNT3A-conditioned medium, mouse C2C12, NPC library, primary screen (AID 1117326; in the data active means nuclear beta-catenin stimulation mostly above about 4.2%, no sharp cut-off; inactive means mostly below about 10%; further: reference of the scale not given here). The note with it: stronger effect = higher value.
Assay [2] in a line: stimulators of insulin release from INS-1E, primary screen, cell-based, 5 mM glucose, NPC library (AID 1117329;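 active means compound raises insulin release from rat beta cells at 5 mM glucose, no numeric limit stated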; further: reference of the scale not given here). The note with it: rat INS-1E insulin secretion, at 10 µM, stronger effect = higher value.
A short description of assay [3]: growth inhibition of GSK3B-pretreated HCT116 cells – cell-based, CellTiter-Glo, 0.2 to 20 µM (AID 1117336;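 active means compounds lowering colon cancer cell viability after pretreatment blocking the GSK3B kinase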). The note with it: HCT116 viability after GSK3B inhibitor, at 20 µM, stronger effect = higher value. A general note: In ATP-based viability assays light output follows the ATP content of the culture.
Assay [4] can be described thus: inhibition of endothelial tube formation, primary screen, imaging, VEGF stimulated, CD31 staining, tube area, NPC library (AID 1117340;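 active means compound that reduces growth-factor-driven endothelial tube area in a mixed cell culture, no cutoff stated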). The note with it: VEGF-stimulated ADSC/ECFC co-culture, at 10 µM, stronger effect = higher value.
A short description of assay [5]: GLP1 release stimulators, primary, NCI-H716, NPC library (AID 1117341). Further: reference of the scale not given here. The note with it: NCI-H716 cells, at 10 µM, stronger effect = higher value.
A short description of assay [6]: HCT116 colon cancer cell growth inhibition, primary screen, CellTiter-Glo luminescence, NPC library (AID 1117342;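 active means compounds that lower survival of HCT116 colon cancer cells in the luminescence readout, no numeric limit stated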). To be noted: at 20 µM (top of the series).
Assay [7] in a line: reduced SW480 viability measured with CellTiter-Glo, NPC library, primary (AID 1117343;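 active means compounds that lower viability of the colon cancer cells in the luminescence readout, with no numeric limit stated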). The note with it: CellTiter-Glo luminescence; at 20 µM (top of the series).
Assay [8] can be described thus: NPC library primary testing for decreased DLD-1 cell viability via CellTiter-Glo (AID 1117346;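 active means compounds that lower survival of DLD-1 colon cancer cells in the luminescence readout, no cutoff given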). To be noted: DLD-1 viability, CellTiter-Glo luminescence; at 20 µM (top of the series).

Active and inactive are the calls of the source.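 How the source made its calls, unless noted: active means compound raises GLP1 secretion from the human gut endocrine cells, with no numeric limit stated; inactive means the rest.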

Regarding `NS(=O)(=O)c1cc2c(cc1Cl)CN(C1CCCCC1)C2=O`, the nuclear beta-catenin stimulation is -0.9% (inactive) in assay [1] (at 10 µM) and -0.3% in assay [1] (stimulation, at 2 µM). Besides, the insulin secretion stimulation in assay [2] is -0.2% (inactive). Besides, the viability decrease in assay [3] is -0.4% (inactive). For the same compound, the tube area decrease in assay [4] was -3.4% (inactive). In addition, the GLP1 secretion stimulation in assay [5] is 1.4% (inactive). Also, the inhibition of viability in assay [6] is -2.17% (inactive). The viability decrease (inhibition) in assay [7] was -0.2% (inactive); in assay [8] it was -3.8% (inactive).

Take `Nc1ccncc1N`: the nuclear beta-catenin stimulation in assay [1] (at 10 µM) is 0.2% (inactive); in assay [1] (stimulation, at 2 µM) it was 0.5%. Moreover, the insulin secretion stimulation in assay [2] was -0.7% (inactive). Moreover, the viability decrease in assay [3] was -2.2% (inactive). Besides, in assay [4], the tube area decrease is -31% (inactive). Further, the GLP1 secretion stimulation in assay [5] was 3.3% (inactive). In addition, the inhibition of viability in assay [6] was 3.4% (inactive). The values for the viability decrease (inhibition) in assay [7] and in assay [8] were 7.7% (inactive) and 6.9% (inactive), respectively.

For `NCC[C@H](O)C(=O)N[C@@H]1C[C@H](N)[C@@H](O[C@H]2O[C@H](CN)[C@@H](O)[C@H](O)[C@@H]2O)[C@H](O)[C@@H]1O[C@H]1O[C@H](CO)[C@@H](O)[C@H](N)[C@@H]1O`, the nuclear beta-catenin stimulation is 0.4% (inactive) in assay [1] (at 10 µM) and -1.1% in assay [1] (stimulation, at 2 µM). In assay [2], the insulin secretion stimulation is 1.1% (inactive). In assay [3], the viability decrease is -9.3% (inactive). In assay [4], the tube area decrease was -7.9% (inactive). Also, the GLP1 secretion stimulation in assay [5] was 0.5% (inactive). In addition, the inhibition of viability in assay [6] was -2.7% (inactive). In addition, the figures for the viability decrease (inhibition) in assay [7] and in assay [8] were -3.7% (inactive) and 0.5% (inactive), respectively.

As for `O=C(CCN1CCN2CCCC2C1)N1c2ccccc2Sc2ccc(Cl)cc21` (stereo not given), the nuclear beta-catenin stimulation in assay [1] (at 10 µM) was 1.1% (inactive); in assay [1] (stimulation, at 2 µM), 0.2%. The insulin secretion stimulation in assay [2] was 63.8% (active). For the same compound, the viability decrease in assay [3] was 49.9% (inactive). For the same compound, in assay [4], the tube area decrease is 8% (inactive). The GLP1 secretion stimulation in assay [5] is 8.5% (inactive). The inhibition of viability in assay [6] was 61.4% (active). Moreover, the viability decrease (inhibition) in assay [7] is 99.3% (active); in assay [8], 49.5% (inactive).

With `Nc1nc(-c2ccccc2)c(Br)c(=O)[nH]1`, the nuclear beta-catenin stimulation in assay [1] (at 10 µM) is 3.6% (inactive); in assay [1] (stimulation, at 2 µM), 2.1%. In addition, the insulin secretion stimulation in assay [2] was -0.7% (inactive). In addition, the viability decrease in assay [3] is -50.3% (inactive). Moreover, the tube area decrease in assay [4] was 17% (inactive). Besides, the GLP1 secretion stimulation in assay [5] is 3.9% (inactive). In addition, the inhibition of viability in assay [6] is -10.9% (inactive). The viability decrease (inhibition) is 11.9% (inactive) in assay [7] and 0.7% (inactive) in assay [8].

Turning to `c1ccc(OCc2ccc(CCCN3CCOCC3)cc2)cc1`, the nuclear beta-catenin stimulation is -1% (inactive) in assay [1] (at 10 µM) and 0.3% in assay [1] (stimulation, at 2 µM). Besides, the insulin secretion stimulation in assay [2] is 4.5% (inactive). For the same compound, the viability decrease in assay [3] was 32.1% (inactive). In assay [4], the tube area decrease was 14% (inactive). For the same compound, the GLP1 secretion stimulation in assay [5] is -0.1% (inactive). Besides, in assay [6], the inhibition of viability is 54.5% (active). Further, the viability decrease (inhibition) is 34.7% (active) in assay [7] and 19.4% (inactive) in assay [8].

`O=C(/C=C/c1ccccc1)NCCO`: the nuclear beta-catenin stimulation in assay [1] (at 10 µM) is 1.1% (inactive); in assay [1] (stimulation, at 2 µM) it was 1.4%. In assay [2], the insulin secretion stimulation was -2.3% (inactive). Moreover, the viability decrease in assay [3] was -9.8% (inactive). Further, the tube area decrease in assay [4] was 26.7% (inactive). In addition, the GLP1 secretion stimulation in assay [5] is -1.5% (inactive). In assay [6], the inhibition of viability was 12.9% (inactive). In addition, the figures for the viability decrease (inhibition) in assay [7] and in assay [8] were -3.5% (inactive) and -16.4% (inactive), respectively.

As to `C/C=C(/C(=C/C)c1ccc(OC(C)=O)cc1)c1ccc(OC(C)=O)cc1`, the nuclear beta-catenin stimulation in assay [1] (at 10 µM) is 18.1% (inactive); in assay [1] (stimulation, at 2 µM) it was 2.9%. Moreover, the insulin secretion stimulation in assay [2] was 1.65% (inactive). For the same compound, the viability decrease in assay [3] was 108% (active). The tube area decrease in assay [4] is 65.4% (active). In assay [5], the GLP1 secretion stimulation was 11.9% (inactive). Moreover, the inhibition of viability in assay [6] was 108% (active). Also, the viability decrease (inhibition) in assay [7] is 129% (active); in assay [8], 97.2% (active).

Turning to `CC(=O)OC(C)OC(=O)C(C)c1ccc(-c2ccccc2)c(F)c1` (stereo not given), the nuclear beta-catenin stimulation in assay [1] (at 10 µM) was 3.1% (inactive); in assay [1] (stimulation, at 2 µM), 0.3%. Further, the insulin secretion stimulation in assay [2] is 0.5% (inactive). In assay [3], the viability decrease is -2.95% (inactive). For the same compound, the tube area decrease in assay [4] was -36.8% (inactive). Further, the GLP1 secretion stimulation in assay [5] is -1.1% (inactive). For the same compound, the inhibition of viability in assay [6] is 8.9% (inactive). Further, the viability decrease (inhibition) in assay [7] was 4.6% (inactive); in assay [8] it was -3.05% (inactive).

Consider `Oc1cc(O)cc(O)c1`, for which the nuclear beta-catenin stimulation is -0.5% (inactive) in assay [1] (at 10 µM) and 2.8% in assay [1] (stimulation, at 2 µM). Besides, in assay [2], the insulin secretion stimulation was -1.3% (inactive). The viability decrease in assay [3] is -20.3% (inactive). Also, the tube area decrease in assay [4] is -14.9% (inactive). Besides, the GLP1 secretion stimulation in assay [5] was -1.7% (inactive). Further, the inhibition of viability in assay [6] is -0.5% (inactive). The viability decrease (inhibition) in assay [7] is 21.1% (inactive); in assay [8], -3.4% (inactive).

As for `C/C=C/c1ccc(O)c(OC)c1`, the nuclear beta-catenin stimulation in assay [1] (at 10 µM) was 9.7% (inactive); in assay [1] (stimulation, at 2 µM) it was 0.5%. In addition, the insulin secretion stimulation in assay [2] is -0.1% (inactive). Moreover, the viability decrease in assay [3] is 2.5% (inactive). Besides, the tube area decrease in assay [4] is -5.2% (inactive). The GLP1 secretion stimulation in assay [5] is -3.8% (inactive). Moreover, the inhibition of viability in assay [6] is 8.25% (inactive). Further, the viability decrease (inhibition) in assay [7] was 51.6% (active); in assay [8], 18.6% (inactive).

Take `CSCC[C@H](N)C(=O)O`: the nuclear beta-catenin stimulation is 1.9% (inactive) in assay [1] (at 10 µM) and 1.3% in assay [1] (stimulation, at 2 µM). Besides, the insulin secretion stimulation in assay [2] was 0.5% (inactive). Besides, the viability decrease in assay [3] is -8.1% (inactive). In addition, the tube area decrease in assay [4] is 2.3% (inactive). The GLP1 secretion stimulation in assay [5] was -2.6% (inactive). In assay [6], the inhibition of viability was 0.5% (inactive). The viability decrease (inhibition) in assay [7] is 0.4% (inactive); in assay [8], -6% (inactive).

For `Cc1nc(-c2ccc(Cl)cc2)oc1COC(C)(C)C(=O)O`, the nuclear beta-catenin stimulation was 0.5% (inactive) in assay [1] (at 10 µM) and 0.6% in assay [1] (stimulation, at 2 µM). Besides, the insulin secretion stimulation in assay [2] was 3.1% (inactive). Further, the viability decrease in assay [3] was -10.1% (inactive). Besides, the tube area decrease in assay [4] is 9.7% (inactive). For the same compound, in assay [5], the GLP1 secretion stimulation was -2.6% (inactive). The inhibition of viability in assay [6] was 8.5% (inactive). For the same compound, the viability decrease (inhibition) is 14.8% (inactive) in assay [7] and 10% (active) in assay [8].

`COC(=O)c1cc(S(N)(=O)=O)ccc1OC`: the nuclear beta-catenin stimulation was 0.9% (inactive) in assay [1] (at 10 µM) and 1.4% in assay [1] (stimulation, at 2 µM). Moreover, in assay [2], the insulin secretion stimulation is -0.15% (inactive). Further, the viability decrease in assay [3] is -6.1% (inactive). The tube area decrease in assay [4] was 1.6% (inactive). In assay [5], the GLP1 secretion stimulation was 0.1% (inactive). For the same compound, in assay [6], the inhibition of viability was -5.9% (inactive). Also, the viability decrease (inhibition) in assay [7] is -8.9% (inactive); in assay [8], -2.9% (inactive).

With `CC(C)c1cc2c(cc1S(=O)(=O)O)[C@@]1(C)CCC[C@@](C)(C(=O)O)[C@@H]1CC2`, the nuclear beta-catenin stimulation in assay [1] (at 10 µM) was -1% (inactive); in assay [1] (stimulation, at 2 µM), -3.3%. Also, the insulin secretion stimulation in assay [2] is 1.4% (inactive). Moreover, the viability decrease in assay [3] was 3.3% (inactive). Moreover, in assay [4], the tube area decrease is -20.8% (inactive). The GLP1 secretion stimulation in assay [5] was -1.8% (inactive). In addition, the inhibition of viability in assay [6] was 5.2% (inactive). Besides, the viability decrease (inhibition) in assay [7] is -5.2% (inactive); in assay [8], 11.9% (inactive).
